# In PubChem BioAssay AID463173 (ICCB-Longwood Screening Facility, Harvard Medical School, 2010):
# Among all 52,000 compounds or so, about 4,300 (8.3%) were called active. The sample holds actives, similar compounds and a random draw of the others, so the mix is not that of the screen. Values without a mark were called inactive. Cut-off read from the data, not from the text of the source: active = survival mostly below about 52% (no sharp cut-off); inactive = mostly above about 56%.
# System: DeltatarO mutant
# Assay: growth inhibition of S. aureus wild type versus tarO mutant, primary screen, teichoic acid synthesis inhibitors, RN4220, OD600 (AID 463173)
# Conditions: OD600, 18 h, active compounds read low, screened at 18.75 µg/mL (by protocol)
row,SMILES,survival
1,CS(=O)(=O)Nc1ccccc1C(=O)O,81%
2,Cc1ccc2c(c1)-c1ncc(C(=O)c3ccccc3O)cc1CO2,3% (active)
3,CC(C)CNC(=O)Cc1ccccc1,65%
4,O=C(Cc1ccccc1)N(Cc1cccnc1)c1nc2ccc(Cl)cc2s1,72%
5,O=S(=O)(Nc1ccc(-c2ccc(N3CCCC3)nn2)cc1)c1ccc(Br)cc1,94%
6,Cc1[nH]c2ccc(-c3nnc(SCC(=O)N4c5ccccc5CCc5ccccc54)o3)cc2c1C,89%
7,Cc1cc(C)c2c(n1)nn1c(C)c(CCC(=O)NCc3ccccc3Cl)c(C)nc21,82%
8,Cc1c(Cl)cccc1NC(=O)c1cc(-c2cccs2)on1,66%
9,CCN(CC)C(=O)Cn1cc(SCC(=O)Nc2ccccc2F)c2ccccc21,103%
10,COc1ccc(-c2nc3sc(CCNC(=O)c4ccc(Br)o4)c(C)n3n2)cc1,92%
11,c1ccc(CNCC2COc3ccccc3O2)cc1 (stereo not given),114%
12,Cc1ccccc1C1C(C#N)=C(N)NC(S)=C1C#N (stereo not given),93%
13,Cc1nn(-c2ccccc2)c2sc(C(=O)Nc3cccc(Br)c3)cc12,30% (active)
14,COc1ccc(N2CCN(CC(O)COc3ccc(C(C)C)c(C)c3)CC2)cc1 (stereo not given),66%
15,Cc1cc(C)cc(NC(=O)CCn2cnc3ccccc3c2=O)c1,77%
16,Cc1ccc(N2CC(NC(=O)c3ccc(S(=O)(=O)N4CCCC4)cc3)CC2=O)cc1C (stereo not given),83%
17,CNC(=O)CN1C(=O)COc2ccc(S(=O)(=O)N3CCCCCC3)cc21,91%
18,CC1CCN(C(=O)c2cc3c(=O)n(C)c4ccccc4c3s2)CC1,88%
19,Cc1ccc2nc(-c3ccc(Cl)c(NC(=O)COc4cccc(C)c4C)c3)oc2c1,48% (active)
20,Cc1ccc(OCC(=O)Nc2ccc(C(=O)OCc3cc(=O)n4nc(C5CC5)sc4n3)cc2)cc1,72%
21,Cc1cc(Nc2cccc(Cl)c2)nc2ccc(NC(=O)c3cccc(N(C)C)c3)cc12,106%
22,O=C(NCCS(=O)(=O)N1CCN(c2ccc(F)cc2)CC1)C(c1ccccc1)c1ccccc1,113%
23,Cc1cccc(CNC(=O)CN2C(=O)CCn3nc(-c4cn(C)c5ccccc45)cc32)c1,119%

row,SMILES,survival
1,Cc1nn(Cc2ccc(Cl)c(Cl)c2)c(C)c1NC(=O)c1noc2c1CCc1ccccc1-2,46% (active)
2,Cc1ccc(C)c(N2CCN(CCCNC(=O)c3cnn(-c4cccc(Cl)c4)c3C3CCN(C(=O)OC(C)(C)C)CC3)CC2)c1,52% (active)
3,O=C(O)c1ccccc1C(=O)Nc1cccnc1,89%
4,CC(C)Sc1nc2sc3c(c2c(=O)n1-c1ccccc1)CCCC3,-3% (active)
5,COc1cc(C(=O)NC(c2ccc(Cl)cc2)c2cc(Cl)c3cccnc3c2O)cc(OC)c1OC (stereo not given),85%
6,CCc1nn(CC(=O)NCCN(CC(C)C)CC(C)C)c(=O)c2cc3sc(C)cc3n12,68%
7,O=S(=O)(NCCc1nnc2ccc(SCc3ccc(C(F)(F)F)cc3)nn12)c1ccccc1,67%
8,CN(C)S(=O)(=O)c1ccc(S(=O)(=O)N(Cc2ccccc2F)C2CC2)cc1,91%
9,CN(C)c1ccc(CNC(=O)C2CCN(c3nc4ccccc4[nH]3)CC2)cc1,63%
10,N#Cc1c(NC(=O)c2ccccc2)oc(-c2ccccc2)c1-c1ccccc1,56%
11,O=C(Nc1cccc(Br)c1)c1cc(-c2ccc3c(c2)OCCO3)on1,47%
12,Cc1ccc(Cl)cc1N1CCN(C(=O)CCC(=O)Nc2ccc3nc(N4CCC(C)CC4)cc(C)c3c2)CC1,52%
13,COc1ccc(-c2cc(C(=O)Oc3cccc(C)c3)c3cc(C)ccc3n2)cc1,13% (active)
14,Cc1ccc2nc(NC(=O)CSc3nccn3Cc3ccc(F)cc3)sc2c1,99%
15,COC(=O)c1ccc(NC(=O)CC2C(=O)N(c3cccc(OC)c3)C(=O)N2C(C)C)cc1 (stereo not given),88%
16,COc1cccc(C(=O)NC2=NC(c3ccccc3F)CC(=O)N2)c1 (stereo not given),75%
17,CCOc1cccc(CC(=O)N2CCc3c([nH]c4ccccc34)C2c2ccc(SC)cc2)c1OCC (stereo not given),107%
18,COc1ccc(/C=C/C(=O)Nc2sc3c(c2C(N)=O)CCC(C)C3)cc1OC (stereo not given),34% (active)
19,Cc1cc(C)c2oc(C(=O)Nc3ccc(S(=O)(=O)N4CCCCC4)cc3)cc(=O)c2c1,45% (active)
20,Cc1c(C(=O)Nc2cccc(F)c2)sc2nc(-c3cc4ccccc4oc3=O)[nH]c(=O)c12,37% (active)
21,CCOC(=O)CN(Cc1ccccc1)C(C(=O)NC1CCCCC1)c1ccc(OC)cc1 (stereo not given),20% (active)
22,CCOCCCn1c(SCC(=O)OCC)nc2c(sc3ccccc32)c1=O,124%
23,COC(=O)c1sc(-c2ccccc2)cc1NC(=O)c1cccc(F)c1,94%

row,SMILES,survival
1,Cc1ccc(CNC(=O)c2ccc3oc(=O)n(Cc4ccccc4)c3c2)cc1,64%
2,O=C(NCCc1ccccc1)c1ccc(CS(=O)Cc2ccc(Cl)cc2)o1 (stereo not given),74%
3,COC(=O)CNC(=O)C1CCN(c2nc(C)cc(-c3ccccc3)n2)CC1,96%
4,Cc1c(C(=O)NCc2ccc(Cl)cc2)sc2nc3n(c(=O)c12)CCCCC3,51% (active)
5,CC(Oc1ccc(F)cc1)C(=O)Nc1cc(-c2ccc(F)c(F)c2)no1 (stereo not given),59%
6,CC1=C(C(=O)Nc2cccc(C(F)(F)F)c2)C(c2ccccn2)n2ncnc2N1 (stereo not given),102%
7,O=[N+]([O-])c1cc(-c2nc(-c3cccnc3)no2)ccc1NCc1ccccc1,63%
8,O=c1c2c(-c3ccc(Cl)cc3)ccnc2[nH]n1-c1ccccc1,67%
9,O=C(CSc1nnc(-c2ccc(Br)cc2)n1-c1ccccc1)c1ccccc1,69%
10,CC(=O)c1cccc(NC(=O)c2ccc3c(c2)CCN3S(=O)(=O)c2ccccc2)c1,44% (active)
11,Cc1csc2nc(-c3cccc(NC(=O)c4c(F)cccc4F)c3)cn12,128%
12,O=C(Cn1c(=O)n(-c2ccc(Cl)cc2)c(=O)c2c3c(sc21)CCCCC3)Nc1cccc(Cl)c1,84%
13,COc1ccc(-c2ccc(CCC(=O)O)n2-c2ccccc2C(F)(F)F)cc1,116%
14,Cc1ccc(OCCSc2nc(-c3ccccc3C)nc3cc(=O)[nH]n23)cc1Cl,106%
15,COc1ccc(CN(Cc2ccco2)c2cnc(S(C)(=O)=O)nc2C(=O)Nc2ccc(C)c(C)c2)cc1,44% (active)
16,CCc1cccc(NC(=O)c2ccc3c(=O)n4nc(Nc5ccccc5OC)sc4nc3c2)c1,74%
17,COC(=O)c1[nH]c2ccc(F)cc2c1N,98%
18,COc1ccc(/C=C/C(=O)Nc2ccc(Cl)c(Cl)c2)cc1OC,18% (active)
19,Cc1cc(C)n(-c2nc(C)c(C)c(=O)n2CC(=O)Nc2cccc([N+](=O)[O-])c2)n1,52% (active)
20,CC1(C(=O)C[n+]2cccc(C(N)=O)c2)CCC(=O)O1 (stereo not given),92%
21,Cc1cc(Nc2cccc(C(F)(F)F)c2)nc2ccc(NC(=O)Cc3ccc(Cl)cc3)cc12,101%
22,Cc1ccc(-n2nc(C)c3c(C)cc(=O)n(CC(=O)NC(C)C)c32)cc1,105%
23,CCOC(=O)c1c(NC(=O)c2cc(CC)on2)sc(C(C)=O)c1C,52%

row,SMILES,survival
1,Cc1nc2c3ccccc3nc(NNC(=O)CCC(=O)N3CCN(c4ccccc4F)CC3)n2n1,79%
2,CC(C)Oc1ccc(CNC(=O)c2ccc3c(c2)N(C)C(=O)C2CCCCN32)cc1 (stereo not given),37% (active)
3,Cc1ccc(N(C(=O)c2ccco2)C(C(=O)NC2CCCC2)c2ccc(N(C)C)cc2)c(C)c1 (stereo not given),93%
4,O=C(NCc1ccccc1)C(=O)NCC(c1ccc2c(c1)OCO2)N1CCOCC1 (stereo not given),92%
5,COc1cc(OC)cc(C(=O)Nc2ccc3oc(-c4ccccc4C)nc3c2)c1,34% (active)
6,CCOC(=O)c1cc(C)n(CC2CCC(C(=O)Nc3ccc(C(=O)OC)cc3)CC2)c1C (stereo not given),69%
7,CCCN(C(=O)c1cc2c(=O)n(CC)c3ccccc3c2s1)c1ccccc1F,64%
8,CCCCN1C(=O)C(O)(c2c(C)[nH]c3ccccc23)c2ccccc21 (stereo not given),51%
9,Cc1ccc2c(c1)cc1c(=O)n(CC(=O)N3CCCCC3)nc(C)n12,90%
10,COc1ccc(OC)c(CNC(=O)NCc2noc3ccc(C)cc23)c1,104%
11,Cc1cccc(NC(=O)CCN2CCC(C)CC2)c1,91%
12,CCOC(=O)c1ccc(-c2ccc(/C=C(\C#N)c3nc4ccc(C)cc4[nH]3)o2)cc1,32% (active)
13,Cc1ccc(C)c(NC(=O)CN(C)S(=O)(=O)c2cccc3cccnc23)c1,85%
14,CCOc1ccc(NC(=O)c2ccc3c(=O)n4nc(Nc5ccccc5C)sc4nc3c2)cc1,113%
15,Cc1cc(C)nc(NS(=O)(=O)c2ccc(NC(=O)COc3ccc(C(C)(C)C)cc3)cc2)n1,56%
16,O=C(NCCC1=CCCCC1)c1ccc2c(c1)N(Cc1cccc(Cl)c1)C(=O)c1ccccc1S2=O (stereo not given),37% (active)
17,O=c1oc2ccccc2cc1-c1cn2cc(Cc3ccc(Br)cc3)sc2n1,66%
18,Cc1cccc(CSc2nc(=O)c3c(n2C)NC(=O)CC3c2cccc(O)c2)c1 (stereo not given),46%
19,O=C(OCc1cc(=O)n2nc(-c3cccs3)sc2n1)c1cccc(F)c1,77%
20,Cc1ccc(S(=O)(=O)CCC(=O)N2CCN(c3nc4c(C)c(Cl)ccc4s3)CC2)cc1,72%
21,Cc1cc(C)c(Nc2nn3c(=O)c4cc5c(cc4nc3s2)OCO5)c(C)c1,51%
